Luc counter = blocks Kinase-Glo luciferase, a counter-screen artifact; Potency, µM (top dose mostly 38.3 µM), for the others: top-dose activity change, negative = inhibition, most hits filed as inhibitors; Kinase-Glo luciferase, ATP luminescence, 8 min; 200,000 compounds, 0.28% hits; also: % is scaled to controls: 0 for no effect and ±100 for the full control effect; nearly all actives have a fitted effect of over 60% in size
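Substrate mix (final 50 mM imidazole pH 7.2, 50 mM KCl, 7 mM MgCl2, 10 uM ATP, 0.01% Tween 20, 0.05% BSA) plus pin-tool compound, then Kinase-Glo detection mix; 8 min ambient, luminescence read.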
ELG1 genotox = inducers of genotoxicity in HEK293T ELG1-luciferase cells | 330,000 compounds, 1.3% hits | Potency, µM (series often up to 46 µM), for the others: at the highest dose activity change, positive = activation, most hits filed as activators | HEK293T ELG1-luciferase reporter, luminescence, 16 h; also: % of control where 0% means no effect; nearly all actives have a fitted effect of over 60% in size
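Cells (2,000/well) expressing the ELG1-luciferase fusion are dosed by pin tool and kept 16 hr at 37 °C, 5% CO2. Signal comes from ONE-Glo luciferase reagent after 30 min at room temperature.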
SMN2 splice enh = increases expression of the SMN2 splice variant; HEK293 SMN2-luciferase splicing reporter, luminescence, 30-36 h; Potency, µM (titrated, usually from 46.1 µM), for the others: at the top dose activity change, positive = activation, usual class: activators; 210,000 compounds, 2.8% hits; AID 1458; also: % of control where 0% means no effect; nearly all actives have a fitted effect of over 55% in size
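HEK293 cells carry an SMN2 […]–luciferase reporter in which exon 7 inclusion puts luciferase in frame. Cells were plated 10-12 h before compound addition, then incubated 30-36 h at 37C. ONE-Glo luminescence was read; sodium butyrate at 4.5 mM final served as control.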
Rab9 promoter act = Rab9 promoter activation | Huh7 Rab9 promoter-luciferase reporter, luminescence, 24 h | Potency, µM (top dose mostly 9.22 µM), without a hit: at the highest dose activation, negative = inhibition, usual class: activators | 320,000 compounds, 2.8% hits | AID 485297; also: % of control where 0% means no effect; nearly all actives have a fitted effect of over 60% in size
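Huh7 cells stably carrying Rab9 promoter–luciferase reporter, plated 1500 cells/well, compound added after 2 h and incubated 24 h at 37 °C; luciferase luminescence then read after 10 min with detection reagent.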
FLuc counter = firefly luciferase modulation, counter-screen for miR-21 project | purified FLuc, Km substrates, luminescence inhibition | 360,000 compounds, 6.9% hits | Potency, µM (doses to about 57.5 µM), inactives show top-dose activity change, negative = inhibition, hits mostly inhibitors | P08659;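 also: plate controls were vehicle for no effect and reference inhibitor for full effect; nearly all actives have a fitted effect of over 55% in size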
Target sequence (P08659 whole entry, looked up): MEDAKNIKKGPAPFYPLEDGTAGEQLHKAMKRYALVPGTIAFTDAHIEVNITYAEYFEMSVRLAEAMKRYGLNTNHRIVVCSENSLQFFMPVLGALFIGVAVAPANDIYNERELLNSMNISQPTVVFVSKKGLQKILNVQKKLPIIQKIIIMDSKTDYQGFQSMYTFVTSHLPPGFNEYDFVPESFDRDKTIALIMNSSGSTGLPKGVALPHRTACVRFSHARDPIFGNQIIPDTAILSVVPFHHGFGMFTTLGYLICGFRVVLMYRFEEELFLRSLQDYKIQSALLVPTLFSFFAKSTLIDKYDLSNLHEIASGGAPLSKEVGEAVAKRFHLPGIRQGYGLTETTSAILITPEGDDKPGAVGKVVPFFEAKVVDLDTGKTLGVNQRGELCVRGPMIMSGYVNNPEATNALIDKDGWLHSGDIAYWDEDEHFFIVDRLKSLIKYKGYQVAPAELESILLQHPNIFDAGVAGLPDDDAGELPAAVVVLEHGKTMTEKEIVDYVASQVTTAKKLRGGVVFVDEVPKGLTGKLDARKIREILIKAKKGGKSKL
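Purified P. pyralis luciferase (10nM final) with 10uM D-luciferin and 10uM ATP (Km levels) in 50mM Tris acetate pH 7.5, 10mM Mg acetate, 0.01% Tween-20, 0.05% BSA; qHTS 6-point titration, ~60 µM downward; luminescence read.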
NPC1 prom act = activates the NPC1 promoter; Huh7 NPC1 promoter luciferase reporter, 24 h; Potency, µM (top dose mostly 9.22 µM), inactives show at the top dose activation, usual class: activators; 320,000 compounds, 2.4% hits; AID 485313; also: % of control where 0% means no effect; nearly all actives have a fitted effect of over 60% in size
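Huh7 cells stably carrying NPC1 promoter–luciferase, plated in Opti-MEM with 10% FBS for 2 h, were exposed to compound in DMSO for 24 h at 37 °C; luciferase reagent was added for 10 min and luminescence read.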
* = called active by the depositor; [ ] = dose if it differs, or a comment. In the library only some 7.5% were active in any assay of this set; here they are far more common. Calls follow the shape of the dose curve; as a rule, active = well fitted curve in the direction sought with a large enough effect; inconclusive = small, poorly fitted or top-dose-only effect, or another doubt; inactive = no such curve, though single readings can be large; an effect the other way counts as inactive or inconclusive. Potency is read from the fitted curve at half-maximal effect.

For Cc1ccc(-n2c(C)cc(C(=O)CSc3n[nH]c(N)n3)c2C)cc1 the results were Luc counter -9.0%, ELG1 genotox 0.7%, SMN2 splice enh -34.5%, Rab9 promoter act 20.4%, FLuc counter 9.53µM* and NPC1 prom act 25.7%.
O=C(NCC1CCOCC1)c1cc(COc2cccc(C(F)(F)F)c2)on1 was read as ELG1 genotox -9.4%, Rab9 promoter act 0.6%, FLuc counter 0.2% and NPC1 prom act -1.5%.
Screening Cc1ccc(Cl)c(OCC(=O)Nc2sc(C)c(C)c2C#N)c1 returned ELG1 genotox 2.9%, Rab9 promoter act inconclusive, FLuc counter -0.6% and NPC1 prom act inconclusive.
For CCOC(=O)C1=C(C)NC(C)=C(C(=O)OCC)C1C(=O)OCC(=O)NCc1ccc(F)cc1 the results were ELG1 genotox -4.1%.
Screening O=C(CCN1CCc2ccccc21)c1ccc2c(c1)OCCO2 returned Luc counter -6.2%, ELG1 genotox 14.1%, SMN2 splice enh -5.0%, Rab9 promoter act inconclusive, FLuc counter 8.49µM* and NPC1 prom act inconclusive.
CC1CCN(c2ccc(NC(=O)c3ccc(Br)o3)cc2)CC1 was read as ELG1 genotox 1.46µM*, Rab9 promoter act 1µM*, FLuc counter 1.9µM* and NPC1 prom act 1µM*.
COc1ccc(CC(=O)Nc2nnc(C(C)C)s2)cc1 was read as Luc counter -0.6%, ELG1 genotox 6.0%, Rab9 promoter act 0.9%, FLuc counter 3.4% and NPC1 prom act -0.9%.
Screening O=C(/C=C/c1ccco1)Nc1ccc(N2CCCC2)cc1 returned Luc counter -8.7%, ELG1 genotox inconclusive, SMN2 splice enh 15.8µM*, Rab9 promoter act 2.82µM*, FLuc counter 2.39µM* and NPC1 prom act 3.55µM*.
For CC12CCC(C(=O)N3CCC(Cc4ccccc4)CC3)(C(=O)C1=O)C2(C)C (stereo not given) the results were Luc counter 0.3%, ELG1 genotox -7.3%, SMN2 splice enh 4.3%, Rab9 promoter act -7.1%, FLuc counter 2.3% and NPC1 prom act -2.5%.
`Cc1oc2c(c(C)cc3oc(=O)c(CC(=O)N[C@@H](CCCNC(N)=O)C(=O)O)c(C)c32)c1C` gave ELG1 genotox -5.0%, Rab9 promoter act -4.4%, FLuc counter -10.4% and NPC1 prom act 0.9%.
`COC(=O)c1ccc(C(=O)OC)c(NC(=O)COC(=O)CCOc2ccc(C)cc2)c1` gave Rab9 promoter act -2.3%, FLuc counter -3.4% and NPC1 prom act 6.7%.
Screening O=C(O)c1ccc(/C=N/Nc2ncc(C(F)(F)F)cc2Cl)cc1 returned ELG1 genotox 6.0%, Rab9 promoter act 19.0%, FLuc counter inconclusive and NPC1 prom act 16.9%.
For O=C(CSc1nc2ccccc2nc1Cc1ccccc1)N1CCCc2ccccc21 the results were FLuc counter 0.5%.
Screening CCn1c(C)nc2cc(C(=O)N/N=C/c3ccc(O)c(O)c3O)ccc21 returned Luc counter -4.3%, ELG1 genotox -17.1%, SMN2 splice enh -18.2%, Rab9 promoter act 4.6%, FLuc counter 13.5µM* and NPC1 prom act -1.6%.
`CCc1cc(C)cc(OCCNC(=O)c2cncc(Br)c2)c1` gave Luc counter -1.0%, ELG1 genotox -0.9%, SMN2 splice enh -16.0%, Rab9 promoter act -1.6%, FLuc counter 3.1% and NPC1 prom act -0.6%.
Screening Cc1ccc(/C=C2\Oc3cc(OCC(=O)NN)ccc3C2=O)o1 returned ELG1 genotox 0.2%, Rab9 promoter act -5.1%, FLuc counter 2.13µM* and NPC1 prom act 0.7%.
N#Cc1c(N)nc(N)nc1Nc1ccc(Br)cc1 was read as ELG1 genotox 9.2µM*, Rab9 promoter act 1.41µM*, FLuc counter 6.01µM* and NPC1 prom act 1.26µM*.
Screening O=C(NC(Cc1c[nH]c2ccccc12)C(=O)N/N=C/c1cccnc1)c1cccs1 (stereo not given) returned Luc counter -0.5%, ELG1 genotox -7.5%, SMN2 splice enh 25.1µM*, Rab9 promoter act 9.1%, FLuc counter -0.5% and NPC1 prom act 2.2%.
For COC(=O)[C@@]1(Cc2ccc(OC)cc2)[C@H]2c3cc(C(=O)N4CCCC4)n(Cc4ccc(O)c(OC)c4)c3C[C@H]2CN1C(=O)c1ccccc1 the results were Luc counter -3.7% and SMN2 splice enh 3.5%.
For COc1ccc(/C=C/C(=O)c2oc3ccc(F)cc3c2C)cc1 the results were Luc counter 5.7%, ELG1 genotox 2.6%, SMN2 splice enh -35.5%, Rab9 promoter act 0.8%, FLuc counter 9.53µM* and NPC1 prom act 11.2%.
`CCOc1ccc2[nH]c(C(=O)N/N=C/c3ccc(OC)cc3)cc2c1` gave ELG1 genotox 5.9%, Rab9 promoter act -18.1%, FLuc counter 10.7µM* and NPC1 prom act -8.1%.
COc1ccc(C(C(=O)NC2CCCC2)N(C(=O)c2ccco2)c2cc3c(cc2C(C)=O)OCO3)cc1OC (stereo not given) was read as ELG1 genotox -9.6%, Rab9 promoter act -1.5%, FLuc counter 2.1% and NPC1 prom act -0.1%.
Screening NC(=O)CC(NC(=O)c1cccc(Br)c1)c1ccc(NCCN2CCOCC2)c([N+](=O)[O-])c1 (stereo not given) returned ELG1 genotox 2.9%, Rab9 promoter act 1.0%, FLuc counter 1.3% and NPC1 prom act -0.7%.
For O=C(N/N=C/c1cc(Br)cs1)c1c[nH]c2ccccc12 the results were ELG1 genotox 7.5%, Rab9 promoter act 24.2%, FLuc counter 16.9µM* and NPC1 prom act inconclusive.
CCCCn1cnc2c(oc3nc4c(cc32)CCCC4)c1=O was read as ELG1 genotox inconclusive, Rab9 promoter act 0.562µM*, FLuc counter 6.01µM* and NPC1 prom act 0.631µM*.
`C/C(O)=C/c1nc2ccccc2[nH]c1=O` gave Luc counter 2.0%, ELG1 genotox 2.7%, SMN2 splice enh -12.0%, Rab9 promoter act -3.1%, FLuc counter 0.6% and NPC1 prom act -3.8%.
For C=CCn1c(C)cc(C(=O)CSc2nnc(Cc3ccccc3)o2)c1C the results were Luc counter 0.6%, ELG1 genotox 0.6%, SMN2 splice enh -6.8%, Rab9 promoter act 6.9%, FLuc counter 15.1µM* and NPC1 prom act 14.2%.
O=C(COC(=O)CNC(=O)c1ccccc1)NC(=O)NC1CCCCC1 was read as ELG1 genotox 3.7%.
